# Records with an inconclusive call do not appear. Unmarked numbers belong to inactive results. Calls of active or inactive are those of the source. Calls come from the whole dose curve; as a rule, active = well fitted inhibition curve with a large enough effect; inconclusive = small, poorly fitted or top-dose-only effect; inactive = no such curve, though single readings can be large or run the other way.
# Experiment: Orthogonal mCherry assay for qRT-PCR qHTS of selected Zika virus inhibitors
# Conditions: Vero cells, ZIKV-mCherry infection imaging, 48-72 h; series mostly up to 32.6 µM; activity change, negative = inhibition: at the top concentration
# Description: Description: Assay Submitters (PI): Avindra Nath, Ph.D., National Institute of Neurological Disorders and Stroke (NINDS), Bethesda, MD Radhakrishnan Padmanabhan, Ph.D., Georgetown University (GU), Washington D.C. Zika Virus causes congenital defects, including microcephaly and is associated with Guillain-Barre syndrome, eningoencephalitis and myelitis in infected adult. […] Using a target-based approach, we hope to establish a screening paradigm to uncover novel, cell-active NS2B-NS3 protease (Zika Virus) specific inhibitors from NCATS' collection of small molecules using qHTS. […] Four assay panel was created to identify potential Zika Virus inhibitors. Namely, (1) GU unlinked NS2B-NS3 AMC tagged protease qHTS, (2) GU unlinked NS2B-NS3 Rhodamine tagged protease qHTS, (3) NINDS linked NS2B-NS3 AMC tagged protease qHTS, (4) NINDS linked NS2B-NS3 Rhodamine tagged protease qHTS. Inhibitors of the Zika virus primary screens are confirmed using qRT-PCR secondary assays, mCherry orthogonal assay, and Vero cells viability counterscreen. Early Translation Branch (ETB) National Center for Advancing Translational Sciences (NCATS), Rockville, MD National Institute of Health (NIH), Bethesda, Maryland
# 384 well ZIKV-mCherry Assay: We have developed a new orthogonal imaging assay in 384-well plate format, which uses recombinant virus ZIKV-mCherry in Vero cells. Briefly, 30 microL of Vero cells derived from a green monkey cell line, were dispensed by Multidrop Dispenser into a clear solid bottom black 384 well plate (ultracarrier, Perkin Elmer LifeSciences) at a concentration of 5,000 cells per well. […] The TIFFs were quantitated using the canned Multi Target Analysis protocol (GE Investigator Workstation software v3.7.2). […] A recombinant Zika viral infection was monitored in the Cy5 channel (cells) using a 2 microm collar dilation from the nuclear bitmap. mCherry objects with an average nuclear RFU intensity above 450 (3 stdev above mean negative control wells) were considered "mcherry positive" and data was analyzed by percent infection rate.
Structure (SMILES),Potency,"activity change, negative = inhibition"
CC(C)=CCC[C@]1(C)C=Cc2c(O)c3c(c(CC=C(C)C)c2O1)O[C@]12C(=C[C@@H]4CC1C(C)(C)O[C@@]2(C/C=C(/C)C(=O)O)C4=O)C3=O,3.55 µM (active),–
O=C1OC(c2ccc(O)c(S(=O)(=O)O)c2)(c2ccc(O)c(S(=O)(=O)O)c2)c2c(Br)c(Br)c(Br)c(Br)c21,–,-37.8%
CC(=O)c1c(O)c(C)c(O)c(Cc2c(O)c3c(c(C(=O)/C=C/c4ccccc4)c2O)OC(C)(C)C=C3)c1O,11.2 µM (active),–
